Screens (PubChem)
A selection: hits, their analogues and other compounds. The true share with any hit is near 2.1%.
Wee1 degr inh: human Wee1 degradation inhibition, primary screen; P30291; HeLa Luc-Wee1K328M stability, luciferase luminescence; 100% = proteasome inhibitor MG132 effect; reporter increase, % at 5 µM; actives 1.2% (n = 220,000); AID 1321;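 active = activation above the mean of all tested compounds plus 3 SD, set per screening run, cut at about 8.8% in these data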;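 also: cells exposed to compound for 20 h before luminescence read; 0% = DMSO alone and 100% = MG132 at 30 µM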
Target sequence (P30291 whole entry K328M): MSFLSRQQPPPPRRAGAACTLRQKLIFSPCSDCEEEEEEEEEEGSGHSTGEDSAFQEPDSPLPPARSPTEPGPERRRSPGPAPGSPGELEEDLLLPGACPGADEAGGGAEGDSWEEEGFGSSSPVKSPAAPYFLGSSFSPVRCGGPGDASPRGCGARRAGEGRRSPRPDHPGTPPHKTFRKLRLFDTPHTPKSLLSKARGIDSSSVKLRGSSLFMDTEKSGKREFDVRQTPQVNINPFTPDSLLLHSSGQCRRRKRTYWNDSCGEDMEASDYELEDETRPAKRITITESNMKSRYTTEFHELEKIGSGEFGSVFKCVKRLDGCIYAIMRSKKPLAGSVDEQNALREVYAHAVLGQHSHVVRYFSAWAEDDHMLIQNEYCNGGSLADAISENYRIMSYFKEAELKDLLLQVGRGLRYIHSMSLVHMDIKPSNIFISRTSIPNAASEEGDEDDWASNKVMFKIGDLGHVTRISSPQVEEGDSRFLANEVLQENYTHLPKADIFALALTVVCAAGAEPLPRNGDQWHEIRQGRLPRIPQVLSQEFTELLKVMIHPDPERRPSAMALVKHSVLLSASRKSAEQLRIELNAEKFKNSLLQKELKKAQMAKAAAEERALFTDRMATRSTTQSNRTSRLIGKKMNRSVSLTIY
Platelet DG rel: modulates dense granule release in human platelets; actives 0.22% (n = 300,000); human platelet-rich plasma, SFLLRN dense granule ATP release, luminescence; inhibition, %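 (compounds screened at 7.5 µM in platelet-rich plasma)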;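 active = mean replicate score, as percent of positive control, at or above 50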
HIF activator: HIF pathway transcriptional activation. actives 0.32% (n = 300,000). activation, % at 7.5 µM (by protocol). U2OS HRE-luciferase reporter, luminescence; normalized: DMSO 0%, desferrioxamine 100%;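 active = mean activation of at least 10% of the iron chelator positive control signal, with at least half of replicates also reaching 10%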
KLF5 inhibitor: suppresses KLF5 promoter-driven expression. DLD-1 KLF5 promoter-luciferase reporter, luminescence. inhibition, % at 5 µM. actives 0.23% (n = 290,000). AID 1700;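 active = inhibition above a per-plate limit of that plate's mean compound inhibition plus 3 SD, cut at about 60% in these data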;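 also: 0% = DMSO wells and 100% = LY294002 at 200 µM; higher means less KLF5 promoter-driven luciferase light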
aSyn UTR inh: 5' untranslated region of α-synuclein, MLPCN primary screen. alpha-synuclein 5'UTR reporter, inhibitor activity. inhibition, % (tested at 7.5 µM). actives 0.82% (n = 300,000). AID 1813; in the data active = inhibition above about 60%;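 also: H4 neuroglioblastoma cells stably carrying SNCA 5'UTR luciferase fusion; 0% = DMSO wells and 100% = positive control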
Starred values were filed as active, the others as inactive.

Results for CCOC(=O)c1c(S(=O)(=O)NCC(C)c2ccccc2)c(C)n(C)c1C (centres undefined) ?
Platelet DG rel: -6; HIF activator: 0; KLF5 inhibitor: -13; aSyn UTR inh: -18

How did COc1ccc(NC(=O)C2CCN(C(=O)Cc3ccccc3)CC2)cc1OC do in these assays?
Wee1 degr inh: 2; Platelet DG rel: 0; HIF activator: -1; KLF5 inhibitor: -1; aSyn UTR inh: -15

Results for Cc1ccc(-c2c(C(=O)N/N=C/c3cccnc3)nnn2-c2nonc2N)cc1 ?
Platelet DG rel: 9; HIF activator: 0; KLF5 inhibitor: -15; aSyn UTR inh: -9

How did CCOc1cc(CNCCCN2CCOCC2)cc(Br)c1OCc1ccccc1Cl do in these assays?
Wee1 degr inh: 1; Platelet DG rel: 0; HIF activator: -1; KLF5 inhibitor: -14; aSyn UTR inh: 96*

Results for N#Cc1ccc(CSC2=NCCN2)cc1 ?
Wee1 degr inh: 9.8*; Platelet DG rel: 0; HIF activator: 0; KLF5 inhibitor: -46; aSyn UTR inh: -50

How did Cc1ccc(C(C)C)c(OCC(=O)N/N=C/C2CCCCC2)c1 do in these assays?
Wee1 degr inh: 9.2*; Platelet DG rel: -23; HIF activator: -1; KLF5 inhibitor: 13; aSyn UTR inh: 2

What do the screens show for `CCCCn1c(N)c(N(CCC(C)C)C(=O)C2CC(=O)N(c3ccccc3OCC)C2)c(=O)[nH]c1=O` (centres undefined)?
Platelet DG rel: 1; HIF activator: -1; KLF5 inhibitor: -28; aSyn UTR inh: -2

What do the screens show for `CCSc1ncc(/C=N/Nc2ccc([N+](=O)[O-])cc2)n1C`?
Wee1 degr inh: 9.6*; Platelet DG rel: 0; HIF activator: 3; KLF5 inhibitor: -40; aSyn UTR inh: -194

How did COc1ccc(NC(=O)c2ccccn2)cc1 do in these assays?
Wee1 degr inh: 1; Platelet DG rel: 58*; HIF activator: -1; KLF5 inhibitor: 4; aSyn UTR inh: 75*

How did Cc1cccc2sc(N(CCCN(C)C)C(=O)CCc3ccccc3)nc12 do in these assays?
Wee1 degr inh: -1; Platelet DG rel: 0; HIF activator: -2; KLF5 inhibitor: 6; aSyn UTR inh: 62*

Results for CC(C(=O)O/N=C(\N)c1ccccn1)c1ccc([N+](=O)[O-])cc1 (centres undefined) ?
Platelet DG rel: 10; HIF activator: 0; KLF5 inhibitor: -11; aSyn UTR inh: -54

Results for CN(C(=O)C(Cl)Cl)C1CC2C=CC1C2 (centres undefined) ?
Wee1 degr inh: 11*; Platelet DG rel: 4; HIF activator: 0; KLF5 inhibitor: -7; aSyn UTR inh: -11

What do the screens show for `Cc1cc2c(cc3c(=O)n(CC(=O)NCCCN4CC(C)CC(C)C4)ncn32)s1` (centres undefined)?
Platelet DG rel: -12; HIF activator: 0; KLF5 inhibitor: -20; aSyn UTR inh: 5

How did O=C(NCCOc1ccccc1)c1cc(C(=O)NCCOc2ccccc2)cc([N+](=O)[O-])c1 do in these assays?
Wee1 degr inh: -4; Platelet DG rel: 18; HIF activator: -1; KLF5 inhibitor: -18; aSyn UTR inh: 7

Results for CCc1nnc(NC(=O)c2ccc(S(=O)(=O)N(C)Cc3ccccc3)cc2)o1 ?
Platelet DG rel: -5; HIF activator: 0; KLF5 inhibitor: 39; aSyn UTR inh: 63*

How did O=C(O)c1cccc(N=C2NC(=O)C(CO)(CO)S2)c1 do in these assays?
Platelet DG rel: -3; HIF activator: -1; KLF5 inhibitor: -42; aSyn UTR inh: -3

How did COc1ccc(C2C(C#N)=C(N)Oc3c2sc2nc(C)cc(C)c32)cc1 (centres undefined) do in these assays?
Wee1 degr inh: 10*; Platelet DG rel: 2; HIF activator: 0; KLF5 inhibitor: -19; aSyn UTR inh: -2

How did COc1ccc(N(CC(=O)Nc2c(C)n(C)n(-c3ccccc3)c2=O)S(=O)(=O)c2ccc(C)cc2)cc1OC do in these assays?
Platelet DG rel: 2; HIF activator: -1; KLF5 inhibitor: -11; aSyn UTR inh: 17

Results for CC(C1CC1)N(Cc1ccccc1)C(=S)Nc1ccccc1 (centres undefined) ?
Wee1 degr inh: 9.6*; Platelet DG rel: -2; HIF activator: 0; KLF5 inhibitor: -23; aSyn UTR inh: -14

What do the screens show for `CC1CCN(CCNC(=O)c2ccc(NC(=O)C3CCCO3)cc2)CC1` (centres undefined)?
Wee1 degr inh: 9.3*; Platelet DG rel: -2; HIF activator: 0; KLF5 inhibitor: 3; aSyn UTR inh: 7
